# Unmarked numbers belong to inactive results. Records with an inconclusive call do not appear. Active and inactive are the calls of the source. Unless noted, the call rests on the fitted dose curve; in most records, active means well fitted curve in either direction with a large enough effect (not every such curve was filed as active); inconclusive means small, poorly fitted or top-dose-only effect, or another doubt; inactive means flat fitted curve, though single readings scatter.
# Assays:
# [1] = molecular target: Lysosomal acid glucosylceramidase (Homo sapiens) (UniProt P04062); experiment: Glucocerebrosidase-p2 (AID 348; in the data active means potency below about 10 µM; further: potency means the concentration at half of the fitted maximal effect); settings: purified GBA, blue fluorogenic substrate, 40 min
# In short: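 Compounds titrated from 0.6 nM upwards against 0.2 nM enzyme in pH 5.9 citric acid/KH2PO4, taurocholate, tween-20; blue fluorogenic substrate 80 uM, 40 min room temperature, stopped and read Ex 365/Em 440 for AC50.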
# [2] = molecular target: Cytochrome P450 1A2 (Homo sapiens) (UniProt P05177); experiment: p450-cyp1a2 (AID 410; calls by dose curve; further: potency means the concentration at half of the fitted maximal effect;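 on activity change, negative = inhibition: -100% = full effect of reference inhibitor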); settings: recombinant CYP1A2, luciferin-ME demethylation, luminescence; series mostly up to 11.4 µM
# In short: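 Luminescent readout of luciferin formed from Luciferin-ME by human CYP1A2; data normalized against complete inhibition by 57 uM furafylline. Enzyme 20nM, substrate 100uM at Km, 100mM KPO4 buffer, 60 min reaction at room temperature.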
# [3] = molecular target: Glucocorticoid receptor (Homo sapiens) (UniProt P04150); experiment: GR-GFP Redistribution (AID 450;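 active means compounds whose dose series gives a full or clear partial fitted curve of increased nuclear translocation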; further: potency means the concentration at half of the fitted maximal effect); settings: U2OS GR-GFP nuclear translocation, laser cytometry, 2 h
# [4] = molecular target: Glucocorticoid receptor (Homo sapiens) (UniProt P04150); experiment: GR-EFC Redistribution (AID 451; calls by dose curve; further: potency means the concentration at half of the fitted maximal effect); settings: CHO-K1 GR-EFC translocation, beta-gal luminescence, 2 h
# In short: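 Translocation of GR-ED fusion to nuclear EA restores b-gal, read by luminescence after 1 h room-temperature detection. Engineered CHO-K1 biosensor cells, 1,000/well, exposed 2 h at 37 C to titrations up to 46 uM final.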
# [5] = molecular target: Mitogen-activated protein kinase 10 (Mus musculus) (UniProt Q61831); experiment: JNK3 AlphaScreen Assay (AID 530); settings: JNK3 lysate, c-Jun phosphorylation; series mostly up to 11.4 µM;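 further: kinase came from lysate of stimulated human HepG2 cells; signal reports phosphorylation of biotinylated GST-cJun 1-79 at Ser73 with 10 µM ATP; on the % scale 0 is the no-effect control and ±100 the full control effect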
# In short: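 Compound titrations were preincubated 15 minutes at room temperature with substrate, antibody and pre-activated JNK3-containing HepG2 lysate. Reactions were started with 10 uM ATP and stopped with EDTA-containing bead buffer for AlphaScreen detection.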
# [6] = molecular target: Cytochrome P450 3A4 (Homo sapiens) (UniProt P08684); experiment: qHTS Assay for Activators of Cytochrome P450 3A4 (AID 885; active means well fitted curve in the direction sought with a large enough effect; an effect the other way counts as inactive or inconclusive; further: nearly all actives have a fitted effect of over 65% in size); settings: recombinant CYP3A4, Luciferin-PPXE luminescence, 60 min; series mostly up to 11.4 µM
# In short: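 Signal was normalized against complete inhibition by 57 uM ketoconazole. The reaction used 20nM CYP3A4 with 25uM Luciferin-PPXE, 10-min compound preincubation and a 60-min NADPH-supported step at RT.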
# [7] = NFAT Signaling Pathway (AID 444); settings: Jurkat NFAT-bla M1, carbachol, beta-lactamase ratio, 5 h; at 7.69 µM (top of the series) unless noted;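 further: carbachol stimulus at about its EC50 of 1 µM final; on the % scale 0 is the no-effect control and ±100 the full control effect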
# In short: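 Read-out: CCF4 FRET ratio (460 nm/530 nm) after 1 h RT dye loading, used for %activity and AC50 from titration series. Cells: Jurkat NFAT-β-lactamase/M1 line, treated with compound plus 1 uM carbachol for 5 h, 37 °C.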
# [8] = Stat Signaling Pathway (AID 446); settings: ME-180 SIE beta-lactamase reporter, IL-6 stimulated, 5 h; at 7.69 µM (top of the series) unless noted;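 further: ME-180 cervical cancer cells given 40 pM IL-6 alongside compound; SIE-controlled beta-lactamase reporter measured as 460/530 nm FRET emission ratio; on the % scale 0 is the no-effect control and ±100 the full control effect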
# In short: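 Reporter line: ME-180 cervical carcinoma, SIE-beta-lactamase. Treatment: compound with 40 pM IL-6, 5 hrs, 37 C, in low-serum OPTI-MEM with 10 mM HEPES pH 7.3. Detection: 460/530 nm fluorescence.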
# [9] = molecular target: 3',5'-cyclic-AMP phosphodiesterase 4B (Homo sapiens) (UniProt Q07343); experiment: qHTS Assay for Inhibitors of PDE-IV (AID 607; active means well fitted activation curve with a large enough effect in the main read-out, with a control signal flat, not every such curve was filed as active; further: % of control where 0% means no effect); settings: HEK293 ACTOne CNG channel cells, membrane potential fluorescence; series mostly up to 22.9 µM
# In short: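 Cell-based read-out of cAMP via a modified cyclic nucleotide-gated channel and membrane potential dye (535/590 nm) in HEK293 cells expressing PDE4 endogenously. Compounds tested up to 22.9 uM final; 100 uM RO 20-1724 reference.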
# [10] = molecular target: Cytochrome P450 2C9 (Homo sapiens) (UniProt P11712); experiment: qHTS Assay for Inhibitors and Substrates of Cytochrome P450 2C9 (AID 883; active means well fitted curve in the direction sought with a large enough effect; an effect the other way counts as inactive or inconclusive; further: potency means the concentration at half of the fitted maximal effect; nearly all actives have a fitted effect of over 60% in size); settings: recombinant CYP2C9, luciferin-H luminescence, 60 min; series mostly up to 11.4 µM
# In short: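 Turnover of Luciferin-H (100uM, KM) by 10nM human CYP2C9 was measured over 60 min at 37C with NADPH regeneration; inhibitors and some substrates reduce luminescence. Data normalized to sulphaphenazole 57uM.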
# [11] = molecular target: Cytochrome P450 2D6 (Homo sapiens) (UniProt P10635); experiment: qHTS Assay for Inhibitors and Substrates of Cytochrome P450 2D6 (AID 891; active means well fitted curve in the direction sought with a large enough effect; an effect the other way counts as inactive or inconclusive; further: potency means the concentration at half of the fitted maximal effect; nearly all actives have a fitted effect of over 60% in size); settings: recombinant CYP2D6, luciferin-ME EGE luminescence; series mostly up to 11.4 µM
# In short: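 Human CYP2D6 (5 nM) with 30 uM Luciferin-ME EGE (at Km) in 100 mM KPO4, compound preincubated 10 min, then NADPH regeneration system for 60 min at room temperature. Luciferin read by luminescence; normalized to 1.43 uM quinidine.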
# [12] = molecular target: Cytochrome P450 2C19 (Homo sapiens) (UniProt P33261); experiment: qHTS Assay for Inhibitors and Substrates of Cytochrome P450 2C19 (AID 899; active means well fitted curve in the direction sought with a large enough effect; an effect the other way counts as inactive or inconclusive; further: potency means the concentration at half of the fitted maximal effect; nearly all actives have a fitted effect of over 60% in size); settings: recombinant CYP2C19, luciferin-H EGE luminescence; series mostly up to 11.4 µM
# In short: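 Reactions contain 5nM enzyme, 10uM Luciferin-H EGE (KM) and 50mM KPO4; compound preincubates 10 min at 37C, NADPH regeneration starts turnover for 60 min. Luminescence after detection reagent gives activity.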
# [13] = qHTS Assay for Identification of Small Molecule Agonists for Hypoxia Response Element Signaling Pathway (AID 914; active means well fitted activation curve with a large enough effect in the signal ratio, with a control signal flat, not every such curve was filed as active; the % refers to the signal ratio; further: potency means the concentration at half of the fitted maximal effect; on activation: % of control where 0% means no effect); settings: ME-180 (cervical carcinoma) HRE-bla reporter, beta-lactamase ratio, CoCl2, 17 h; activation: hits give high values
# In short: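 Positive modulation of EC50 CoCl2-induced hypoxia response element signaling is measured in ME-180 cells with a beta-lactamase reporter. Compounds are titrated, incubation runs 17 hours, and %Activity derives from the blue/green ratio.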
# [14] = molecular target: ATP-dependent 6-phosphofructokinase (Trypanosoma brucei brucei) (UniProt O15648); experiment: qHTS Assay to Find Inhibitors of T. brucei phosphofructokinase: hit validation (AID 492961; active means well fitted curve in the direction sought with a large enough effect; an effect the other way counts as inactive or inconclusive;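 further: luminescence reports ADP formed as PFK phosphorylates fructose-6-phosphate with ATP; on the % scale 0 is the no-effect control and ±100 the full control effect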); settings: T. brucei PFK, ADP-Glo luminescence; series mostly up to 51.4 µM
# In short: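 Measures ADP output of PFK (1.25 nM) at 0.1 mM ATP, 0.5 mM F6P, pH 8.0 TEA buffer with 5 mM MgCl2. No-enzyme wells define full inhibition; uninhibited enzyme wells define zero.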
# [15] = qHTS profiling for inhibitors of Plasmodium falciparum proliferation (AID 504749; active means well fitted curve in the direction sought with a large enough effect; an effect the other way counts as inactive or inconclusive;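 further: 0% = DMSO vehicle and full inhibition = artemisinin control; nearly all actives have a fitted effect of over 60% in size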); settings: P. falciparum in erythrocytes, SYBR Green DNA, 72 h, at 28.7 µM (top of the series)
# In short: (§1)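 Infected RBCs, 0.3% parasitemia/2.5% Hct final; cpd 72 h, 37 C, 5% CO2; lysis buffer with saponin/triton/SYBR Green I, o/n RT dark; FI 485/535; norm. to artemisinin (0.29 uM) and DMSO.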
# ATS189 = experiment: as above; settings: P. falciparum in erythrocytes, SYBR Green DNA, 72 h; series mostly up to 28.7 µM
# In short: as §1
# CP192 = experiment: as above; settings: P. falciparum in erythrocytes, SYBR Green DNA, 72 h; series mostly up to 28.7 µM
# In short: as §1
# CP201 = experiment: as above; settings: P. falciparum in erythrocytes, SYBR Green DNA, 72 h; series mostly up to 28.7 µM
# In short: as §1
# CP247 = experiment: as above; settings: P. falciparum in erythrocytes, SYBR Green DNA, 72 h; series mostly up to 28.7 µM
# In short: as §1
# Cytochrome P450 2C9 (Homo sapiens), sequence (P11712 whole entry, looked up): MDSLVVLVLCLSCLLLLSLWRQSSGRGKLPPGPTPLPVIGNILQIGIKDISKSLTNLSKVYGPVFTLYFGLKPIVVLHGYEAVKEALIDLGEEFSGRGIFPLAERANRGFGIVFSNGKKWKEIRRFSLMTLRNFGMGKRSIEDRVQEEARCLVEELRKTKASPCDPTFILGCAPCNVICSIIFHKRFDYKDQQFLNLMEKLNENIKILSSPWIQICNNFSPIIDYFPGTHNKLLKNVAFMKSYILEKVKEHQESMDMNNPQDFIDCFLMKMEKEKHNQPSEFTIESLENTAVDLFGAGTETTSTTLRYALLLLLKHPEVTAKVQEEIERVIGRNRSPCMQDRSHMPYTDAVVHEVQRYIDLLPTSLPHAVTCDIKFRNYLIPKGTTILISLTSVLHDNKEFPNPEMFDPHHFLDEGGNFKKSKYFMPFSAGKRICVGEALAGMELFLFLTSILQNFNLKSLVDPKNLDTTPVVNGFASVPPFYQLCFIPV
# Glucocorticoid receptor (Homo sapiens), sequence (P04150 whole entry, looked up, the tested form may be a part): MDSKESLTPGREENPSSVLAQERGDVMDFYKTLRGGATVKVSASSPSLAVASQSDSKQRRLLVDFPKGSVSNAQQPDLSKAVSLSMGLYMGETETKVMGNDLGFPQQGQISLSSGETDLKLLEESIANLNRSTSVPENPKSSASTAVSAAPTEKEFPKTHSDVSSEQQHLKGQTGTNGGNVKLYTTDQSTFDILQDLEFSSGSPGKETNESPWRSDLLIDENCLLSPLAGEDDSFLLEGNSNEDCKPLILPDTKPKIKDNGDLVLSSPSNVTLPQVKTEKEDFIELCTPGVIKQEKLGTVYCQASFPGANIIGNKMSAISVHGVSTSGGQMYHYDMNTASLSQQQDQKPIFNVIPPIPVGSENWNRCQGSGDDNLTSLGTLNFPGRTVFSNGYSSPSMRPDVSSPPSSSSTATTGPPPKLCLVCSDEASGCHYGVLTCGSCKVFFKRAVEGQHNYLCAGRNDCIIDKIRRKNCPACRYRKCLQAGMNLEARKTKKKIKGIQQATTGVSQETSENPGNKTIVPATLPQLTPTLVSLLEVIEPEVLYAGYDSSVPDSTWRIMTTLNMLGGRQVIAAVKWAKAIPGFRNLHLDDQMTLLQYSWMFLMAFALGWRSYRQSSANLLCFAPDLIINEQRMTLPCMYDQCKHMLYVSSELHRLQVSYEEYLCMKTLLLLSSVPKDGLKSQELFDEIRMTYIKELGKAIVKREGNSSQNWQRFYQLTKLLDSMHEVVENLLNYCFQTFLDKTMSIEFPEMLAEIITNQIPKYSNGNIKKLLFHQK
# Cytochrome P450 3A4 (Homo sapiens), sequence (P08684 whole entry, looked up): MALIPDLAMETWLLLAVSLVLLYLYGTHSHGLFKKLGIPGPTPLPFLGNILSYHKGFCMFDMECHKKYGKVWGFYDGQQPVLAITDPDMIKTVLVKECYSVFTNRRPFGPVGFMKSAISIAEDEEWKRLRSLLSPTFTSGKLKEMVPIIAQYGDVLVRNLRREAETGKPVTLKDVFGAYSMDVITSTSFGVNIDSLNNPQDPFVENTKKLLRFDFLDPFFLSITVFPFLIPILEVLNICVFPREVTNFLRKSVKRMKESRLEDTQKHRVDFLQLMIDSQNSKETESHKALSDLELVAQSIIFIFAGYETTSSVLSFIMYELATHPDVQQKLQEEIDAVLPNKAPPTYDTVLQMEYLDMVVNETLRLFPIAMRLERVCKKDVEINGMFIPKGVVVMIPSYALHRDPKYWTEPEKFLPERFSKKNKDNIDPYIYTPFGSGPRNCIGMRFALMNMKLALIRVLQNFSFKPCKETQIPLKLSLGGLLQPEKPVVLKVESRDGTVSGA
# 3',5'-cyclic-AMP phosphodiesterase 4B (Homo sapiens), sequence (Q07343 whole entry, looked up): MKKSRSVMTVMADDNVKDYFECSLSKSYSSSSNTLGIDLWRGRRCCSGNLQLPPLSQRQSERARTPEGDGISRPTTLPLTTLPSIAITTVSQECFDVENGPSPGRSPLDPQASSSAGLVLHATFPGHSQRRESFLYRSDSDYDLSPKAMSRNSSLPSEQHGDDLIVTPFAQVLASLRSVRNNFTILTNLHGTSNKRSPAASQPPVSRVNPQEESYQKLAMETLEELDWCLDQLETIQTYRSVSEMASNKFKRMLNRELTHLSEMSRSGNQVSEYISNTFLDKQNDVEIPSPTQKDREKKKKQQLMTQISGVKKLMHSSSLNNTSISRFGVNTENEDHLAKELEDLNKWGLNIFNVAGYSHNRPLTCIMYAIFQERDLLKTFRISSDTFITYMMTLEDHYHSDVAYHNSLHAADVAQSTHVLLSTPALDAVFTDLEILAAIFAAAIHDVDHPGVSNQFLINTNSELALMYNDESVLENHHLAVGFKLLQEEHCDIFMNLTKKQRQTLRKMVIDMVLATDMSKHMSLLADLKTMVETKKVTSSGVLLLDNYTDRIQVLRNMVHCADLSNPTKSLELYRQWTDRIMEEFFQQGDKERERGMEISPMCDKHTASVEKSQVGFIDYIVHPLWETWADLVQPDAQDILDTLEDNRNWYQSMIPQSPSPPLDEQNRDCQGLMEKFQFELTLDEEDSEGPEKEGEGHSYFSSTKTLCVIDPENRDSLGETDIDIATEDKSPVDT
# Cytochrome P450 2D6 (Homo sapiens), sequence (P10635 whole entry, looked up): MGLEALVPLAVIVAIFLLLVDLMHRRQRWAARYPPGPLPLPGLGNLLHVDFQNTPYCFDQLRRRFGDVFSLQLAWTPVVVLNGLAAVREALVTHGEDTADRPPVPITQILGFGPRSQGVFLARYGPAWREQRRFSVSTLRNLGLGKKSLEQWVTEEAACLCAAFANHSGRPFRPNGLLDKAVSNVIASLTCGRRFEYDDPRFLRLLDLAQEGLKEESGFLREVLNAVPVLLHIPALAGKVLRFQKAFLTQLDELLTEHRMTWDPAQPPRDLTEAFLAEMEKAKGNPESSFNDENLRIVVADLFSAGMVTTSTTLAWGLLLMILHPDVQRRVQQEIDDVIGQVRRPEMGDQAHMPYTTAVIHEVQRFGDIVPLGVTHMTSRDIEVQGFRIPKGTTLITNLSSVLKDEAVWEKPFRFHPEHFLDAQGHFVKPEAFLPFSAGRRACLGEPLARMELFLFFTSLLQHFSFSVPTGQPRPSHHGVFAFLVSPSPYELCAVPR
# Cytochrome P450 1A2 (Homo sapiens), sequence (P05177 whole entry, looked up): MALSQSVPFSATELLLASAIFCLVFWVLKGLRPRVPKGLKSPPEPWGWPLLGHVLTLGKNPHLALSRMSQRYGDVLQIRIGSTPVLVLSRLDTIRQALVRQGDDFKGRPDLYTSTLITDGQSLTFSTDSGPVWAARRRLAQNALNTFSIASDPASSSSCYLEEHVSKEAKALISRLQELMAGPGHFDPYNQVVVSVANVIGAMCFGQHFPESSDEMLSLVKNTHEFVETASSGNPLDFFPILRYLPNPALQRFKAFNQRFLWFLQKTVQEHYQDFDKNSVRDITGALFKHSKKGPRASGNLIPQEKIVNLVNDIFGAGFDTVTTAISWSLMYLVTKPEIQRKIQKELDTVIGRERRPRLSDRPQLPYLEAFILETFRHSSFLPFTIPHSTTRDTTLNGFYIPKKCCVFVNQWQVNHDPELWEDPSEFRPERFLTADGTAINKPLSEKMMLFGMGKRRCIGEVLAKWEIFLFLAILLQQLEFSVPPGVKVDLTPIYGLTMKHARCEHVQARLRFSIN
# Lysosomal acid glucosylceramidase (Homo sapiens), sequence (P04062 whole entry, looked up): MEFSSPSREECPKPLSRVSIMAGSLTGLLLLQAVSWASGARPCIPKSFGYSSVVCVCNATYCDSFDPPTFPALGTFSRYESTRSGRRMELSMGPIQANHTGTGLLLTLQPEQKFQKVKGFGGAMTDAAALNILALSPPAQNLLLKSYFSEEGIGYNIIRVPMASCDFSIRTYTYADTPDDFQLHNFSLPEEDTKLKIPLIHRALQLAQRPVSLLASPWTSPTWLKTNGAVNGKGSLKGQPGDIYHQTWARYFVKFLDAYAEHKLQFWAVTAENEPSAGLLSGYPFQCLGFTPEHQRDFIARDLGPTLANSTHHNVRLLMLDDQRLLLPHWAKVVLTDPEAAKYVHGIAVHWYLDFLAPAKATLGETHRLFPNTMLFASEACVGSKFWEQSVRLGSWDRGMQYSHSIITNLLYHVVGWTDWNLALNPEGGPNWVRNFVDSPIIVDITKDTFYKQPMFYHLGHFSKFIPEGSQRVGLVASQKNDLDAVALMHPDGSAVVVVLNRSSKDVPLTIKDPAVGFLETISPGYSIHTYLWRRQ
# Cytochrome P450 2C19 (Homo sapiens), sequence (P33261 whole entry, looked up): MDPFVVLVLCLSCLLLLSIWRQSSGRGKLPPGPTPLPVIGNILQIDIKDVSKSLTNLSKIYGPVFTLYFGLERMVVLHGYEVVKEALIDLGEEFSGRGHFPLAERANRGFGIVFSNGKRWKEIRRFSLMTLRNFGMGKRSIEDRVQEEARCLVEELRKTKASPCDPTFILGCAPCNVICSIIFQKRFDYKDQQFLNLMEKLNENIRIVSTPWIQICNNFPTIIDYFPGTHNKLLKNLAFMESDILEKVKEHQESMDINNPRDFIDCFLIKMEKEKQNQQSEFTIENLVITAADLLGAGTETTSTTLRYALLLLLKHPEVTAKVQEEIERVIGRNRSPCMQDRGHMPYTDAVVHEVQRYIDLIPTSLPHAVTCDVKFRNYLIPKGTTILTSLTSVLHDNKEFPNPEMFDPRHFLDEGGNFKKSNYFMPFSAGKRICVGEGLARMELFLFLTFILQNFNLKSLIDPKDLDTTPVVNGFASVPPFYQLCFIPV
compound,measurement,setting,value
N#CCCn1c(=O)c(-c2cccs2)nc2cnc(Oc3cccc(Cl)c3)nc21,Potency,[1],> 11.4 µM
same,Potency,[2],3.16 µM (active)
same,Potency,[3],> 9.22 µM
same,Potency,[4],> 46 µM
same,Potency,[5],inactive
same,Potency,[6],inactive
O=c1c(-c2ccc(F)cc2)nc2cnc(Oc3ccccc3)nc2n1C[C@H]1CCCO1,Potency,[1],> 11.4 µM
same,"activity change, negative = inhibition",[7],-2.24%
same,"activity, negative = inhibition",[8],-12.2%
same,Potency,[3],> 9.22 µM
same,Potency,[4],> 46 µM
same,Potency,[9],inactive
Cc1noc(C)c1C(=O)N1CCC[C@@]2(CCN(c3cccc(-c4ccccc4)c3)C2)C1,Potency,[1],> 11.4 µM
same,"activity change, negative = inhibition",[7],-20.7%
same,"activity, negative = inhibition",[8],-22.2%
same,Potency,[4],> 46 µM
same,Potency,[5],inactive
same,Potency,[9],inactive
O=C1C(Cl)=C(Nc2ccc(S(=O)(=O)Nc3ccccn3)cc2)C(=O)c2ccccc21,Potency,[1],> 11.4 µM
same,Potency,[2],3.16 µM (active)
same,Potency,[3],> 46 µM
same,Potency,[4],> 9.22 µM
same,Potency,[5],inactive
same,Potency,[9],inactive
same,Potency,[10],2 µM (active)
same,Potency,[11],3.16 µM (active)
same,Potency,[12],0.794 µM (active)
O=C1c2ccccc2-c2cc([N+](=O)[O-])c([N+](=O)[O-])cc21,Potency,[1],> 11.4 µM
same,Potency,[2],0.251 µM (active)
same,Potency,[3],> 46 µM
same,Potency,[4],> 9.22 µM
same,Potency,[5],inactive
same,Potency,[9],inactive
COc1ccc2nc3cc(Cl)ccc3c(Nc3ccc(O)c(CN4CCN(C)CC4)c3)c2c1,Potency,[1],> 11.4 µM
same,Potency,[2],3.98 µM (active)
same,"activity, negative = inhibition",[8],23%
same,Potency,[3],> 46 µM
same,Potency,[4],> 9.22 µM
same,Potency,[5],inactive
same,Potency,[9],inactive
same,activation,[13],26.1%
CN1CCN(c2ncc3nc(-c4ccc(Cl)cc4)c(=O)n(C4CC4)c3n2)CC1,Potency,[1],> 11.4 µM
same,Potency,[2],15.8 µM (active)
same,Potency,[3],> 9.22 µM
same,Potency,[4],> 46 µM
same,Potency,[5],inactive
same,Potency,[9],inactive
same,Potency,[13],3.16 µM (active)
COCCn1c(=O)c(-c2cccc(C#N)c2)nc2cnc(N3CCNCC3)nc21,Potency,[1],> 11.4 µM
same,Potency,[2],10 µM (active)
same,Potency,[3],> 9.22 µM
same,Potency,[4],> 46 µM
same,Potency,[5],inactive
same,Potency,[9],inactive
same,Potency,[10],3.98 µM (active)
same,Potency,[6],inactive
Nc1ncnc2c([C@@H]3O[C@@H](CO)[C@H](O)[C@@H]3O)nsc12,Potency,[1],> 11.4 µM
same,"activity change, negative = inhibition",[2],-16.8% [at 2.29 µM]
same,Potency,[3],> 46 µM
same,Potency,[4],> 9.22 µM
same,Potency,[5],inactive
same,Potency,[9],inactive
Nc1ccc(N=Nc2ccc(-c3ccc(O)cc3)cc2)c2ccc(S(=O)(=O)O)cc12,Potency,[1],> 11.4 µM
same,"activity change, negative = inhibition",[2],-17.8% [at 2.29 µM]
same,Potency,[3],> 46 µM
same,Potency,[4],> 9.22 µM
same,Potency,[9],inactive
CN1CCN(c2ncc3nc(-c4ccccc4)c(=O)n(Cc4ccc(F)cc4)c3n2)CC1,Potency,[1],> 11.4 µM
same,Potency,[2],inactive
same,Potency,[3],> 9.22 µM
same,Potency,[4],> 46 µM
same,Potency,[9],inactive
same,Potency,[13],3.16 µM (active)
CN(C)CCCN1c2ccc(O)cc2Sc2ccc(Cl)cc21,Potency,[1],9.49 µM (active)
same,Potency,[2],0.631 µM (active)
same,"activity, negative = inhibition",[8],18.9%
same,Potency,[3],> 46 µM
same,Potency,[4],> 9.22 µM
same,Potency,[5],inactive
same,Potency,[9],inactive
same,Potency,[11],0.126 µM (active)
NS(=O)(=O)c1ccc(N=Nc2cc3ccccc3c(C(=O)O)c2O)cc1,Potency,[1],> 11.4 µM
same,Potency,[2],1 µM (active)
same,Potency,[3],> 46 µM
same,Potency,[4],> 9.22 µM
same,Potency,[9],inactive
O=C(O)c1[nH]c(=O)[nH]c(=O)c1CN1CCCCC1,Potency,[1],> 11.4 µM
same,"activity change, negative = inhibition",[7],9.91%
same,"activity, negative = inhibition",[8],-5.07%
same,Potency,[4],> 9.22 µM
same,Potency,[5],inactive
same,Potency,[9],inactive
N#CCCn1c(=O)c(-c2ccc(F)cc2)nc2cnc(Oc3ccccc3)nc21,Potency,[1],> 11.4 µM
same,"activity change, negative = inhibition",[7],-6.96%
same,"activity, negative = inhibition",[8],-5.37%
same,Potency,[3],> 9.22 µM
same,Potency,[4],> 46 µM
same,Potency,[5],inactive
same,Potency,[9],inactive
CN(Cc1ccccc1)Cn1ccnc1,Potency,[1],> 11.4 µM
same,"activity change, negative = inhibition",[7],-1.18%
same,"activity, negative = inhibition",[8],10.2%
same,Potency,[3],> 46 µM
same,Potency,[4],> 9.22 µM
same,Potency,[5],inactive
same,Potency,[9],inactive
same,Potency,[10],2.51 µM (active)
same,Potency,[6],inactive
same,Potency,[11],0.794 µM (active)
same,Potency,[12],2 µM (active)
CCc1ccc2c(c1)N(C[C@H](C)CN(C)C)c1ccccc1S2,Potency,[1],> 11.4 µM
same,"activity, negative = inhibition",[8],3.53%
same,Potency,[3],> 46 µM
same,Potency,[4],> 9.22 µM
same,Potency,[5],inactive
same,Potency,[9],inactive
same,outcome,[14],inactive
same,"activity, negative = inhibition",[15]; parasite line A,-23.4%
same,"activity, negative = inhibition",[15]; parasite line B,-17.5%
same,Potency,ATS189,inactive
same,Potency,CP192,inactive
same,Potency,CP201,inactive
same,Potency,CP247,inactive
Oc1ccc(CNCc2ccccc2)c2cccnc12,Potency,[1],> 11.4 µM
same,"activity change, negative = inhibition",[7],-26.9%
same,"activity, negative = inhibition",[8],10.2%
same,Potency,[3],> 46 µM
same,Potency,[4],> 9.22 µM
same,Potency,[5],inactive
same,Potency,[9],inactive
same,Potency,[11],1.58 µM (active)
